Compounds with a hit are over-represented: about 3.5% of the library has one in this group of screens.
MITF primary: inhibitors of human MITF; O75030; AlphaScreen MITF homodimerization, bead proximity signal; inhibition, % at 2.6 µM; hit rate 0.91% among 650,000; AID 1259374; in the data active = inhibition above about 50%;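 also: 0% = vehicle wells with protein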
TEAD-YAP block: TEAD-YAP interaction inhibition; HEK-TIYL cells, TEAD-Gal4/YAP UAS-luciferase luminescence; inhibition, % at 9.12 µM; hit rate 1.4% among 640,000; in the data active = inhibition above about 32%;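 also: 0% = median of test compound wells and 100% = reference inhibitor wells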
FBW7 act: human FBW7 E3 ligase activation, primary screen; Q969H0; hit rate 0.13% among 650,000; AlphaScreen FBW7–phospho-cyclin E peptide binding, activator screen; normalized activity (activation), % at 26.1 µM; in the data active = normalized activity above about 1.9%;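 also: purified mutant Fbw7 with reduced substrate affinity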
Target sequence (Q969H0 whole entry, looked up): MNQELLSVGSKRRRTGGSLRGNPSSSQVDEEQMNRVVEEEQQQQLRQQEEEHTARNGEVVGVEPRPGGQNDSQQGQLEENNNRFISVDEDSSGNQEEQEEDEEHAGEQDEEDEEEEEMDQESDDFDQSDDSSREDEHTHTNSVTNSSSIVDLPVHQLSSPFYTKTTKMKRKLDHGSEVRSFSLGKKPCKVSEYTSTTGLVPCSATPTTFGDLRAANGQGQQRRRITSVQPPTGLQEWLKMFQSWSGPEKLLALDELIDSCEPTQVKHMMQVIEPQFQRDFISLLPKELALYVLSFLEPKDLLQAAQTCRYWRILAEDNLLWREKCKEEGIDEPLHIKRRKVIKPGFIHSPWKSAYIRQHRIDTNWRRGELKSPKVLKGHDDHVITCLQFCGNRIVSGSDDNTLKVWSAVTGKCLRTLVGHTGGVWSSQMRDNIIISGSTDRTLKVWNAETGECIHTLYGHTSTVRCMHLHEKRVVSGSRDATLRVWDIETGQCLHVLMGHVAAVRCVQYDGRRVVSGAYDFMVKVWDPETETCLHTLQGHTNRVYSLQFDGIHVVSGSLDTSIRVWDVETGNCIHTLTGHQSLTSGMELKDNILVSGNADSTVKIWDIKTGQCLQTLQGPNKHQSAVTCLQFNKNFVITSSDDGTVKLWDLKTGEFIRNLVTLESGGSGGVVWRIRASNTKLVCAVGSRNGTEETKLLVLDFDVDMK
GPR151 activ: activates the human receptor GPR151; activation, % at 11.2 µM; hit rate 1% among 650,000; PathHunter beta-arrestin GPR151 cells, luminescence; in the data active = activation above about 4.9%;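 also: 0% = median of compound wells and 100% = cells with positive control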
The depositor's hits bear a star; x = no result given.

SMILES	MITF primary	TEAD-YAP block	FBW7 act	GPR151 activ
CCOc1ccc2nc(SCC(=O)Nc3cc(C)ccc3C)sc2c1	6.2	8.7	0.0	0.2
O=c1c(Cl)c(Cl)cnn1-c1ccc(Cl)cc1	11.1	82.3*	1.1	-1.5
CCOC(=O)N1CCc2c(sc(N)c2C(=O)Nc2ccccc2OCC)C1	-7.4	32.1*	0.0	-1.7
Cc1ccccc1NC(=O)c1cccc2c1C(=O)c1ccccc1-2	12.1	52.7*	-0.2	-0.3
CCn1cc(CN2CCN(Cc3ccc(C)o3)C(CCO)C2)cn1 (stereo not drawn)	11.6	7.1	0.2	0.5
CC(Oc1ccc(Br)cc1)C(=O)Nc1ccc2c(c1)OCCO2 (stereo not drawn)	20.2	-1.0	0.1	4.6
CC(C)(C)c1ccc(OCC(=O)Nc2nccs2)c(Br)c1	-2.6	90.8*	0.0	-1.0
N/C(CC(=O)NC1CCCCC1)=N\OCC(=O)NC(c1ccccc1)c1ccccc1	12.0	9.1	0.0	1.2
COC(=O)C1=C(C)NC2=C(C(=O)c3ccccc32)C1c1cc(Cl)c(OC)c(OC)c1 (stereo not drawn)	13.7	60.6*	-0.2	-0.8
COc1ccc(-n2ncc3c(N4CCOCC4)ncnc32)cc1	0.9	90.6*	-0.1	-4.9
Fc1ccccc1C1CC(c2ccccc2)=NN1c1ccccc1 (stereo not drawn)	6.3	6.2	3.3*	-0.1
COc1ccc(/C=N/Nc2ccc3ccccc3n2)c(OC)c1OC	3.9	-39.7	0.0	-0.9
CCOC(=O)Oc1c(-c2ccccc2)oc2ccccc2c1=O	5.2	-14.4	-0.2	-1.2
Cc1ccc(Oc2ccc(S(=O)(=O)c3ccc(Cl)cc3)cc2)cc1C	1.5	3.3	0.1	2.4
CCc1ncn(-c2ccc(Nc3nccc(-c4cccc(N5CCOCC5)c4)n3)cc2)n1	10.0	45.7*	0.2	0.5
Cc1cc(Br)c(S(=O)(=O)N2CCCCC2)cc1C	12.1	1.4	0.3	-1.3
O=C(NCCn1ccc2ccccc21)c1cc([N+](=O)[O-])ccc1Cl	10.8	32.8*	-0.2	0.0
COc1ccc(C(=O)N/N=C(\C)c2ccc(C#N)cc2)cc1OC	1.4	41.1*	-0.1	-0.7
O=C1CC(NCc2ccc(F)cc2)C(=O)N1c1ccc(-c2nc3ccccc3o2)cc1 (stereo not drawn)	-4.1	-46.9	0.4	-0.4
CC(=O)Nc1ccc(OCC(=O)Nc2cccc(Oc3ccccc3)c2)cc1	5.7	35.8*	0.0	0.1
C=CCc1cc(Cl)ccc1OCCNCCOC	43.7	5.4	0.3	4.0
CCc1ccc(NC(=S)c2c(-c3ccc(Cl)cc3)c3c4n(c(CNc5ccc(Cl)cc5)nn24)CCCC3)cc1	11.4	5.3	0.3	0.0
CCN(CC)c1nc(NCCCN2CCCC2=O)nc(NCCCN2CCCC2=O)n1	5.5	-0.3	0.0	0.5
O=C(Nc1onc2c1CCC2)c1ccc2ccccc2c1	-8.9	-25.9	0.0	0.0
Cc1ccc(/C=N/NC(=O)c2n[nH]c3c2CCCC3)cc1	10.5	18.4	-0.1	-0.6
SMILES	MITF primary	TEAD-YAP block	FBW7 act	GPR151 activ
Fc1cc(-c2ccnc(Nc3ccc(-n4cnc(-c5ccc(Cl)cn5)n4)cc3)n2)cc(N2CCOCC2)c1	13.2	5.5	0.1	0.8
CCN1C(=O)NC(=O)/C(=C\c2cc(C)n(-c3ccc(O)cc3)c2C)C1=O	8.6	-2.8	-1.0	0.5
Cc1cccc(NC(=O)/C(C#N)=C\c2ccc(OCC(=O)O)cc2)c1	10.6	-4.6	0.5	0.0
CCOc1ccccc1NC(=O)C(=O)N/N=C/c1cccc(Cl)c1Cl	2.9	8.0	0.1	0.2
COc1cccc(C2C=C(c3cccc(Br)c3)Nc3nnnn32)c1 (stereo not drawn)	7.0	49.0*	-0.1	-1.2
COc1cccc(S(=O)(=O)Nc2ccc3c(c2)OCCO3)c1	1.2	32.7*	-0.1	0.3
N/C(=N\N=C\c1cccc([N+](=O)[O-])c1)c1ccccn1	-1.5	43.4*	-0.5	-3.7
c1ccc2[nH]c(CNc3nc(-c4ccc(N5CCOCC5)nc4)nc4c3ncn4-c3ccsc3)nc2c1	4.0	81.7*	23.2*	1.8
CNC(=O)/C(C#N)=C/c1c(Oc2cc(C)cc(C)c2)nc2ccccn2c1=O	18.4	32.1*	-0.1	-6.2
CN1CCc2c(sc3c2C(=O)NC(c2ccc(O)c(O)c2)N3)C1 (stereo not drawn)	65.9*	-0.9	-0.3	-0.1
CCCc1ccc(-c2ccc(C(=O)OCC(C)CC)cc2)nc1 (stereo not drawn)	7.2	-7.1	-0.1	0.3
Cc1cc(OCCOCCNC(C)(C)C)cc(C)c1Cl	30.5	-0.2	0.1	0.8
CNC(=O)c1ccc2cnc(Nc3ccc(-n4cnc(N5CCOCC5)n4)cc3)nc2c1	36.9	54.9*	0.3	0.5
COc1cc(SC)ccc1C(=O)N1CCN(Cc2ccc3c(c2)OCO3)CC1	7.2	31.9*	0.0	0.9
COc1ccc(CCNC(=O)CN(c2ccc(C(C)C)cc2)S(C)(=O)=O)cc1OC	12.2	-2.7	0.1	2.3
CC1CCC(C(=O)NC(Cc2c[nH]c3ccccc23)C(=O)NCc2ccccn2)CC1 (stereo not drawn)	-7.0	10.8	0.3	0.5
O=C(c1cc2ccccc2o1)c1cnc2ccccn12	6.3	39.5*	0.1	-10.5
COc1ccc(C2Nc3ccc(C(=O)c4ccccc4)cc3NC3=C2C(=O)CCC3)cc1OC (stereo not drawn)	-8.7	58.6*	0.0	-1.5
CCn1c(SCC(=O)N2CCc3ccccc32)nnc1-c1ccc(N)cc1	5.5	8.0	0.0	0.7
COc1cc(C2C(C#N)=C(N)N(c3ccc(C)cc3)C3=C2C(=O)CC(C)(C)C3)cc(OC)c1OC (stereo not drawn)	-3.5	54.1*	0.0	-0.2
CC1=CC(=O)C(C(=O)/C=C/c2ccc(Cl)c([N+](=O)[O-])c2)C(=O)O1 (stereo not drawn)	-5.0	-2.6	0.4	-0.2
COc1ccccc1N1CCN(c2ccc(-c3ccccc3)nn2)CC1	3.1	87.9*	-0.2	-4.8
O=c1c(O)cccc2cc(O)c(O)c(O)c12	89.8*	-5.9	-0.3	3.0
COc1cc(CN2CCN(c3ccccc3OC)CC2)c([N+](=O)[O-])cc1OC	20.8	1.9	0.1	0.3
Oc1ccc(-c2noc(-c3ccc(F)cc3)n2)cc1	-1.0	64.6*	0.5	-8.9
SMILES	MITF primary	TEAD-YAP block	FBW7 act	GPR151 activ
COc1ccc(C)cc1NC(=O)NCc1ccco1	5.2	-12.7	-0.1	-0.8
c1ccc(-c2ncn(-c3ccc(Nc4cc(-c5cccc(N6CCOCC6)c5)ccn4)cc3)n2)nc1	11.9	78.2*	-0.5	0.4
CCOc1cc(C2Nc3ccc(C(=O)c4ccccc4)cc3NC3=C2C(=O)CCC3)ccc1O (stereo not drawn)	3.1	64.4*	-0.2	0.9
COc1ccc2occ(C(=O)c3oc4ccccc4c3N)c2c1	-2.4	32.3*	-0.1	-5.0
COC(=O)C/C=N/N=C1/NC(=O)/C(=C/C(=O)O)S1	56.6*	9.2	-0.2	0.8
CN1C(=O)c2ccc(C(=O)Nc3ccc(C(=O)O)cc3)cc2C1=O	18.0	-1.6	0.9	-1.9
Cc1ccc(-n2ncc3c(N4CCOCC4)ncnc32)cc1C	9.7	78.7*	0.1	-7.0
CSC1=NSC2=NC(=O)/C(=C\c3ccc([N+](=O)[O-])o3)C(=N)N12	85.4*	-12.1	-0.7	0.1
COC(=O)c1cccc(NS(=O)(=O)c2ccc([N+](=O)[O-])cc2)c1C	10.0	-3.9	0.1	3.7

Screening data deposited in PubChem by The Scripps Research Institute Molecular Screening Center.
